Results as given in article PMC4336329 (PLoS ONE, 2015).
Among all 310,000 compounds or so, about 14,000 (4.5%) showed an effect of 50% or more. Effects have a minus sign here. Many of the other results were omitted from the sample, so strong results are more common in it than they were.

The molecules below were run against human ether-à-go-go-related gene (hERG) potassium channel (human, UniProt Q12809) (assay: primary screen, population patch clamp on CHO cells stably expressing hERG; higher = less effect of the substance).
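Note: peak tail current of the secondary pulse compared with the same well before compound.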

human ether-à-go-go-related gene (hERG) potassium channel, sequence (Q12809 whole entry, looked up): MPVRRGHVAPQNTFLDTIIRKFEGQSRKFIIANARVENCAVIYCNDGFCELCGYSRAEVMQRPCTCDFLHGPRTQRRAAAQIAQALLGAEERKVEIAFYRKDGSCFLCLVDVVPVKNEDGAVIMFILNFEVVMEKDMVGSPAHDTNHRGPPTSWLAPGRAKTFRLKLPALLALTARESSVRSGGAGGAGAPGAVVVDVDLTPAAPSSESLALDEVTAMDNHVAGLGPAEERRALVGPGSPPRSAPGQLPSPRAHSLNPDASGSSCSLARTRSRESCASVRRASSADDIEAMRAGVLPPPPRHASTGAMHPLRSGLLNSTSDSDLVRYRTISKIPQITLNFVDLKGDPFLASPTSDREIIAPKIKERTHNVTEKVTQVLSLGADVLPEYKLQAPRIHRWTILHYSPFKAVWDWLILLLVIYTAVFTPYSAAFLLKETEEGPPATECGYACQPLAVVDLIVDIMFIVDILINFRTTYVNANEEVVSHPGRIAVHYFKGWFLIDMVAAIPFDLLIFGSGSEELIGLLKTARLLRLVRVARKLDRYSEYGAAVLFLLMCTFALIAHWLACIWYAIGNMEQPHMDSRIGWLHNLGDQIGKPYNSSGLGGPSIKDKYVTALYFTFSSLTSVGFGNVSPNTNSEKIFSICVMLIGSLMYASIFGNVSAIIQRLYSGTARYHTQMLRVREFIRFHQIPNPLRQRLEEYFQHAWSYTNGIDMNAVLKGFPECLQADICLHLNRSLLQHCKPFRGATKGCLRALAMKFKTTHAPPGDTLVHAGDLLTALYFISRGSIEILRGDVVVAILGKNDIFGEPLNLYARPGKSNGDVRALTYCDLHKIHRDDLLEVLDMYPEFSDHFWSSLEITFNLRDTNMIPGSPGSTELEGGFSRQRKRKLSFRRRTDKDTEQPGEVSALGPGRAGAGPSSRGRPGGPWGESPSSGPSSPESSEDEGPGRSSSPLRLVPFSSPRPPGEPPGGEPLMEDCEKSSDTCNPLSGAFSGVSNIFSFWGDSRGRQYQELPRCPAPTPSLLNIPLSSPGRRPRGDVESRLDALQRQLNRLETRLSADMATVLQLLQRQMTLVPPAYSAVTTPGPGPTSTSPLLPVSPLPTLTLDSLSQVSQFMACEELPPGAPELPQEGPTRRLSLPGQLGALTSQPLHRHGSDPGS

Structure (SMILES) | hERG current change (%, negative = inhibition) at 10uM
O=C(Nc1nnc(C2CC2)o1)c1ccc(S(=O)(=O)N2CCCc3ccccc32)cc1 | -19.3%
Cc1ccccc1OCC(=O)Nc1ccc(N2CCN(C)CC2)c(Cl)c1 | -68.8%
COC(C(=O)Nc1ccc(S(=O)(=O)Nc2ccc(F)cc2)cc1)c1ccccc1 (centres unmarked) | 0.504%
CCOc1ccccc1C(=O)NCC(=O)NCC1CCCCC1 | 12.2%
c1ccc(CCN(Cc2ccccc2)Cc2nc(C3CC3)no2)cc1 | 10.2%
Cc1ccc(C(=O)N/C(=C\c2ccc(F)cc2)C(=O)NCCCn2ccnc2)cc1 | -77.5%
O=C(c1ccccc1)N1CCN(c2ccc([N+](=O)[O-])c(NCc3ccco3)c2)CC1 | -47.2%
O=C(N/N=C\c1c(O)ccc2ccccc12)c1ccc(Cn2cccn2)o1 | 9.2%
COC(=O)COc1ccc2occ(C(C)=O)c2c1 | -3.74%
Cc1ccc2nc(C)cc(N/N=C/c3ccccc3O)c2c1 | 2.38%
Cc1ccc2nc3c(cc(C(=O)NCCN4CCOCC4)c(=N)n3CCCN3CCOCC3)c(=O)n2c1 | -7.16%
Nc1nc2nonc2nc1N | 15.3%
CCN(CC)CCn1c2c(c(SCC(=O)Nc3ccc(F)c(F)c3)nc1=O)CCC2 | -70.5%
CN(CC(O)COCc1ccccc1F)C1CCCCC1 (centres unmarked) | -14.6%
CCOc1ccc(Oc2ccc(C(F)(F)F)cc2NC(=O)C2=COCCO2)cc1 | 13.6%
CO/N=C/NC(=O)Cc1cn(-c2ncc(C(F)(F)F)cc2Cl)c2ccccc12 | 3.84%
O=C(CSc1ccc([N+](=O)[O-])cc1)Nc1cccc(S(=O)(=O)Nc2ccccc2F)c1 | -74.4%
CC1(C)Cc2c(c(N3CCOCC3)nc3sc4c(NN)ncnc4c23)CS1 | -5.43%
Cl.O=C(CN1CCN(C2CCCCC2)CC1)Nc1ccc(Br)cc1 | -70%

Structure (SMILES) | hERG current change (%, negative = inhibition) at 10uM
COc1cccc(NC(=O)c2oc3ccccc3c2NC(=O)c2ccc3c(c2)OCO3)c1 | 5.18%
O=C(NCCS(=O)(=O)N1CCN(c2ccccc2)CC1)c1ccc(Br)o1 | -5.85%
CCOC(=O)C1CCN(CC(O)COCc2ccc3c(c2)OCO3)CC1.Cl (centres unmarked) | -46%
O=c1[nH]c(/C=C\c2ccc(O)c(O)c2)nc(O)c1[N+](=O)[O-] | 16.2%
CC(=O)c1ccc(NC(=O)CSc2ccc3nnc(-c4cccnc4)n3n2)cc1 | -28.8%
Cc1ccc(NC(=O)CCC(=O)N/N=C/c2coc3ccccc3c2=O)cc1 | 0.733%
O=C(Nc1cccc(C(F)(F)F)c1)NC1CCN(S(=O)(=O)c2ccc(F)cc2)CC1 | 12.2%
CCCCSc1n[nH]c(N)n1 | 14%
CCOc1ccc(C(=O)Nc2ccccc2N2CCOCC2)cc1 | -5.52%
CC(C)(C(N)=O)N1CCN(c2ncc(C(F)(F)F)cc2Cl)CC1 | -42.4%
Cc1cc(C)cc(NC(=S)NCc2ccc(S(N)(=O)=O)cc2)c1 | 8.2%
CN(C)c1ccc(CNC(=O)CN(C)S(=O)(=O)c2ccc3c(c2)c(=O)n(C)c(=O)n3C)cc1 | 9.67%
COc1ccccc1NS(=O)(=O)c1cc(NC(=O)C2CC2)ccc1N1CCOCC1 | 45.4%
CC1(C)Cc2cccc(OCC(=O)N3CCN(S(=O)(=O)c4ccc(F)cc4)CC3)c2O1 | -21.6%
CCCCC(c1nnnn1Cc1ccco1)N1CCN(C(=O)c2ccco2)CC1.Cl (centres unmarked) | -51.8%
C#CCOCCOCCOCCNc1nc(N2CCN(C(=O)CCCCCCCCCCNC(=O)[C@H](CO)n3cc(CCCSC)nn3)CC2)nc(N2CCN(C(=O)CCCCCCCCCCNC(=O)[C@@H]([C@H](C)O)n3cc(C)nn3)CC2)n1 | 8.18%
O=C(C1CCN(c2ncnc3c2sc2cccc(F)c23)CC1)N1CCCC1 | -19.7%
O=C(COc1coc(CN2CCN(c3ccc(F)cc3)CC2)cc1=O)NC1CCCC1 | -53.1%
CC(C)N1CCN(C(=O)c2ccc(OC3CCN(CCc4ccccc4)CC3)cc2)CC1 | -0.0142%

Structure (SMILES) | hERG current change (%, negative = inhibition) at 10uM
Cn1c(SCC#N)nnc1-c1ccc2c(c1)OCO2 | 16.9%
CC1CCN(CC(O)COC2CC(C)CC(C)(C)C2)CC1.Cl (centres unmarked) | -54.5%
CCC1(CC)C(=O)N(C)C(=O)NC1=Nc1ccccc1 | 15.8%
COc1ccc(CNC(=O)C2CCN(S(=O)(=O)c3cccnc3)CC2)cc1 | 12.9%
O=S(=O)(Nc1ccccc1F)c1ccc(Cl)nc1 | 5.63%
Cc1ccc(S(=O)(=O)c2nc(NCCN(C)C)sc2Cl)cc1 | -69.5%
COCCn1c(SCC(=O)Nc2ccc(S(N)(=O)=O)cc2)nc2ccccc21 | -32.1%
CCOC(=O)Cc1csc(NC(=S)NC(=O)c2ccc(F)cc2)n1 | 11.9%
CCCCn1c(SCC(N)=O)nnc1-c1ccco1 | 15.3%
Cc1cc(N2CCN(S(=O)(=O)c3ccc(Cl)c(Cl)c3)CC2)c2ccccc2n1 | -45.3%
COc1cc(C)c(NC(=S)Nc2cccc(Cl)c2C)cc1OC | 11.1%
Cl.N=c1n(Cc2ccc(Cl)cc2)c2ccccc2n1CC(O)c1ccco1 (centres unmarked) | -64.1%
O=Cc1ccnc(-c2ccc(OC(=O)c3ccco3)cc2)n1 | 7.26%
CSc1nc(-c2ccccc2)c(C#N)c(=O)[nH]1 | -5.88%
O=C(Nc1ccccn1)c1ccc(Cl)c(S(=O)(=O)N2CCCCCC2)c1 | -32.7%
CC(C)CNS(=O)(=O)c1ccc(OCC(=O)NCc2ccco2)cc1 | -11.6%
Cc1cc(C)n(-c2nc(NCC3CCCO3)c3c4c(sc3n2)COC(C)(C)C4)n1 (centres unmarked) | -20.2%
O=S(=O)(c1ccccc1)c1nc(-c2cccs2)oc1NCc1cccnc1 | -50.5%
